# Many of the other results were omitted from the sample, so hits are more common in it than they were.
# VACV Venus inh = inhibitors of vaccinia virus (Venus reporter); Vaccinia virus Venus reporter expression, fluorescence; Potency, µM (series often up to 36.5 µM), for the others: at the highest dose activity change, negative = inhibition, usual class: inhibitors; 330,000 tested, 0.46% active; calls by dose curve; tested in A549 cells; note: potency is the fitted concentration of half-maximal effect; % is set by controls: 0 for no effect and ±100 for the full control effect; nearly all actives have a fitted effect of over 30% in size
# LASV entry inh = Lassa virus entry inhibition; Potency, µM (highest dose often 37.9 µM), without a hit: at the top dose activity change, negative = inhibition, hits mostly inhibitors; Lassa virus pseudotype entry inhibition, cell reporter; 300,000 tested, 1.2% active; calls by dose curve; tested in HEK293 cells; note: potency is the fitted concentration of half-maximal effect; % is set by controls: 0 for no effect and ±100 for the full control effect; nearly all actives have a fitted effect of over 50% in size
# Shiga toxin inh = Shiga toxin inhibition; Vero cells, Shiga toxin protein synthesis inhibition reporter; inhibition, % at 38.7 µM; 290,000 tested, 9.2% active; AID 2315; in the data active = inhibition mostly above about 28%, no sharp cut-off; inactive = mostly below about 43%; note: 0% is about no effect
# Marburg entry inh = blocks Marburg virus binding to or entry into cells. Marburg virus pseudotyped entry inhibition, cell reporter. AID 540276. Potency, µM (highest dose often 37.8 µM), inactives show at the top dose activity change, negative = inhibition, actives largely listed as inhibitors. 300,000 tested, 1.8% active; calls by dose curve; tested in HEK293 cells; note: potency is the fitted concentration of half-maximal effect; % is set by controls: 0 for no effect and ±100 for the full control effect
# CHX counter = counter-screen for Shiga toxin inhibitors: cycloheximide protein synthesis inhibition; cell reporter, cycloheximide protein synthesis inhibition counterscreen; AID 2314; 300,000 tested, 12% active; max response, %; in the data active = max response mostly above about 13%, no sharp cut-off; inactive = mostly below about 14%; note: read at 38.3 µM for the half of the compounds with a filed dose; 0% is about no effect
# Vaccinia mCherry = vaccinia inhibition (mCherry reporter) | 310,000 tested, 0.63% active | Vaccinia virus mCherry reporter infection, fluorescence | AID 720579 | Potency, µM (titrated, usually from 36.5 µM), for the others: at the top dose activity change, negative = inhibition, actives largely listed as inhibitors; calls by dose curve; tested in A549 cells; note: potency is the fitted concentration of half-maximal effect; % is set by controls: 0 for no effect and ±100 for the full control effect; nearly all actives have a fitted effect of over 35% in size
# Active calls of the source: *; i = inactive; ? = inconclusive; / = not tested or not shown; [ ] = remark or other dose.
SMILES,VACV Venus inh,LASV entry inh,Shiga toxin inh,Marburg entry inh,CHX counter,Vaccinia mCherry
O=C(NNC(=S)Nc1ccccc1)c1cccs1,-11%,2%,47*,-15%,38*,-12%
CCOc1ccc(-n2c(=O)[nH]cc(C(=O)N3CCc4ccccc43)c2=O)cc1,2.8µM*,-16%,23,4%[46.1 µM],3,?
CC(C)(C)c1ccc(OCc2ccc(C(=O)NN)o2)cc1,/,/,116*,/,71*,/
O=C(O)c1ccc(N/N=C/C2=Cc3ccccc3OC2)cc1,?,/,73*,/,41*,?
Cc1ccccc1OCC(=O)N/N=C/c1ccc2c(c1)OCCO2,-27%,?,19,1%,31*,-24%
O=C(NCC(=O)N1CCOCC1)c1ccccc1,1%,?,55*,?,15*,i
Cc1cccc(NC(=O)CSc2nnc(CNC(=O)c3ccco3)n2C)c1,-3%,/,-8,16%[46.1 µM],-1,12%
Cc1cccc(NC(=O)CCCc2ccccc2)c1C,3%,25%[46.1 µM],32*,?,23*,i
COC(=O)c1c(SC)nc2ccccc2c1OCc1ccccc1C,-8%,25%[46.1 µM],/,/,/,-11%
CN(C)S(=O)(=O)c1ccc(C(=O)NC2CC(=O)N(c3ccc4c(c3)OCCO4)C2)cc1 (configuration not stated),-6%,3%[46.1 µM],/,/,/,-9%
CCc1ccc(N2C(=O)C3CCCN3C2=S)cc1 (configuration not stated),-6%,-13%[46.1 µM],52*,-9%[46.1 µM],13,i
COc1ccc(-c2ccc3c(c2)S(=O)(=O)c2cccc(C(=O)N4CCN(C5CCCCC5)CC4)c2C3=O)cc1OC,-12%,/,/,/,/,i
COc1ccc2c(c1)NC(c1ccc(N(C)C)cc1)c1cccn1-2 (configuration not stated),-12%,-6%[46.1 µM],79*,?,25*,-31%
CCCCSc1ncc(C(=O)OCC)c(N)n1,-15%,?,68*,?,46*,i
CCOC(=O)c1nc(N/N=C/c2ccccc2)sc1Br,-16%,?,21,-10%[46.1 µM],13*,-21%
Cc1ccc(NC(=O)NNC(=O)c2cc3ccccc3cc2O)cc1C,/,/,-7,/,2,/
CC(Nc1ccc2c(c1)OCCO2)C(=O)Nc1ccc2c(c1)OCO2 (configuration not stated),8%,-8%,36,12%[46.1 µM],18,11%
Cc1cccc(NC(=O)c2ccc(COc3ccc4ccccc4c3)o2)n1,/,/,11,/,14,/
Nc1cccc(-c2c[nH]c3ncc(-c4cccnc4)cc23)c1,10µM*,/,/,/,/,?
O=C(NCCc1ccccc1)c1c2c(nc3ccccc13)C(=O)N(C1CCCCC1)C2,-3%,11%[46.1 µM],/,/,/,i
Cc1ccc(CCNC(=O)C2CCCN(C(=O)N(C)C)C2)cc1 (configuration not stated),/,0%,-4,-6%,-2,/
c1ccc(Oc2cccc(CN3CCOCC3)c2)cc1,/,9%,-14,-1%,28*,/
CC(=O)OCc1cnc(C)c2oc(=O)c(C(=O)Nc3cccc(F)c3)cc12,-2%,0.79µM*,/,/,/,-7%
C=C(C)C(=O)Nc1nnc(-c2ccccc2C)s1,0%,-10%,24,0%,34*,i
COc1ccc(C(=O)OCC(=O)Nc2sccc2C(N)=O)cc1OC,-6%,-5%[46.1 µM],8,5%[46.1 µM],9.3*,-14%
SMILES,VACV Venus inh,LASV entry inh,Shiga toxin inh,Marburg entry inh,CHX counter,Vaccinia mCherry
O=C(N/N=C/c1ccccc1C(F)(F)F)c1ccc2nc[nH]c2c1,-8%[7.34 µM],/,29*,/,49*,i[7.34 µM]
COc1ccccc1OCc1nnc(-c2ccccc2)o1,-15%,22%[46.1 µM],/,21%[46.1 µM],/,-9%
COc1ccc(N2CC(C(=O)Nc3nnc(SCC(=O)NCc4ccco4)s3)CC2=O)cc1 (configuration not stated),7%,6%,-2,-9%,-1,-1%
CCOc1ccc(NC(=O)c2nnn(CC(=O)Nc3ccccc3OC)c2N)cc1,-9%,2%,31,-3%,19*,-13%
CC(C)n1cnc2cc(NCc3ccccc3O)ccc21,-15%,9%,86*,1%[46.1 µM],52*,-20%
O=C(Nc1ncccc1O)c1cccc(S(=O)(=O)N2CCCc3ccccc32)c1,-10%,1%,/,7%,/,-11%
CCN(C(=O)CCNC(=O)Cn1cnc2ccccc2c1=O)c1ccccc1F,-7%,-11%,-10,9%[46.1 µM],4,-3%
COc1cc2nc(NC(=O)c3ccco3)sc(=O)c2cc1OC,11%,13%[46.1 µM],14,?,1,-3%
O=C(O)c1ccc2c(=O)n3c(nc2c1)/C(=C/c1cccc(Cl)c1Cl)CC3,-14%,3%,-6,24%[46.1 µM],-2,-9%
Cc1nc(C)n(CC(=O)NCC2Cc3cc(-c4ccsc4)cc(Cl)c3O2)n1 (configuration not stated),-5%,/,/,/,/,-7%
O=C(O)Cc1sc(=O)[nH]c1O,4%,-20%[46.1 µM],/,4%[46.1 µM],/,-22%
O=c1cc(-c2cccc(F)c2)oc2ccccc12,-2%,4%[46.1 µM],/,14%[46.1 µM],/,1%
Cc1[nH]c2ccccc2c1C(=O)CSc1ccccn1,-21%,24%[46.1 µM],45,?,40*,i
COc1ccc(-c2nc3ccccc3s2)cc1NC(=O)c1ccc(C#N)cc1F,2%,12%[46.1 µM],/,22%[46.1 µM],/,1%
CC(C)c1ccc(COc2ccc(C(=O)N3CCOCC3)cc2)cc1,-26%,/,70,/,16*,-1%
C/C(=N\NC(=O)c1cccc(S(=O)(=O)N2CCOCC2)c1)c1cc2ccccc2o1,/,/,-7,/,-5,/
O=C1SC(SC(=Nc2ccccc2)Nc2ccccc2)C(=O)N1c1ccccc1 (configuration not stated),13%,-11%[46.1 µM],60*,5%[46.1 µM],41*,?
CCOc1cc(CNCCc2ccc(S(N)(=O)=O)cc2)cc(Cl)c1OCc1ccccc1,/,?,-10,?,9,/
O=C(O)C1C(c2ccccc2)C(C(=O)OCc2ccco2)C1c1ccccc1 (configuration not stated),/,0%,-3,-29%,-1,/
CCN1CCN(c2cc(C)c3cc(NC(=S)NCCCN4CCc5ccccc5C4)ccc3n2)CC1,-30%,-24%,27,13µM*,-11,?
O=c1c2ccccc2nc(SCc2nc3ccccc3s2)n1CCCO,?,?,137*,?,46*,-3%
O=c1c(Cl)c(Cl)cnn1Cc1ccc(F)cc1,/,21µM*,48,?,-6,/
CCN(CCCNC(=O)Cn1ncc2c([nH]c3ccc(C)cc32)c1=O)c1cccc(C)c1,-9%,?,-5,5%[46.1 µM],5,-14%
COc1ccc(C2=NC(c3ccccc3)=Nc3ccc(C)cc3N2)cc1,-10%,0%[46.1 µM],/,-27%[46.1 µM],/,-14%
CC(/C=N/NC(=O)c1cc(-c2ccc(C)s2)[nH]n1)=C\c1ccccc1,?,?,-15,?,9,-22%
